# Screening data as filed in PubChem BioAssay.
# Menin MLL FP TR – inhibitors of human menin-MLL interaction, mutant MLL peptide. Menin + Texas Red MLL mutant peptide, fluorescence polarization. AID 1768. hit rate 0.23% among 270,000. Potency, µM (top dose mostly 61.6 µM), inactives show top-dose FP activity change, negative = inhibition, actives largely listed as inhibitors; active means well fitted inhibition curve with a large enough effect in the polarisation, with a control signal flat, not every such curve was filed as active; inconclusive means small, poorly fitted or top-dose-only effect, or effect the other way, or a change in a side signal; inactive means no such curve, though single readings can be large or run the other way; the % refers to the polarisation; further: potency means the concentration at half of the fitted maximal effect; % of control where 0% means no effect
# CXXC DNA block – blocks binding of human MLL CXXC domain to DNA. hit rate 0.037% among 290,000. MLL-CXXC / FITC-HOXA9 DNA fluorescence polarization. Potency, µM (doses to about 115 µM), inactives show at the top dose activity change, negative = inhibition, usual class: inhibitors. Q03164; active means well fitted inhibition curve with a large enough effect in the polarisation, with a control signal flat, not every such curve was filed as active; inconclusive means small, poorly fitted or top-dose-only effect, or effect the other way, or a change in a side signal; inactive means no such curve, though single readings can be large or run the other way; the % refers to the polarisation; further: potency means the concentration at half of the fitted maximal effect
#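 Steps: dispense CXXC domain solution (7 uM) → pin compounds or unlabeled HOX-A9 DNA control → 5 min ambient → add FLSN-HOX-A9 solution (50 nM) → spin → 30 min ambient → fluorescence polarization. Tris pH 7.5/NaCl/DTT/BSA buffer.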
# Menin-MLL FL inh – displaces fluorescein MLL peptide from human menin. Fluorescence polarization, fluorescein-MLL peptide displacement from menin. FP activity change, % at 61.4 µM. 290,000 tested, under 10 active. AID 1766; active means well fitted curve in the direction sought with a large enough effect in the polarisation, not every such curve was filed as active; inconclusive means small, poorly fitted or top-dose-only effect, or effect the other way, or a change in a side signal; inactive means no such curve, though single readings can be large or run the other way; the % refers to the polarisation; further: % of control where 0% means no effect
# RGS12 GoLoco inh – inhibitors of human Gai1-RGS12 GoLoco interaction (red fluorophore). P63096. Gai1:RGS12 GoLoco peptide FP, rhodamine, 10 min. Potency, µM (titrated, usually from 61.6 µM), inactives show at the highest dose activity, negative = inhibition, hits mostly inhibitors. hit rate 0.44% among 230,000; active means well fitted inhibition curve with a large enough effect, not every such curve was filed as active; inactive means no such curve, though single readings can be large or run the other way; further: potency means the concentration at half of the fitted maximal effect; on the % scale 0 is the no-effect control and ±100 the full control effect; nearly all actives have a fitted effect of over 30% in size
# Target sequence (P63096 whole entry, looked up): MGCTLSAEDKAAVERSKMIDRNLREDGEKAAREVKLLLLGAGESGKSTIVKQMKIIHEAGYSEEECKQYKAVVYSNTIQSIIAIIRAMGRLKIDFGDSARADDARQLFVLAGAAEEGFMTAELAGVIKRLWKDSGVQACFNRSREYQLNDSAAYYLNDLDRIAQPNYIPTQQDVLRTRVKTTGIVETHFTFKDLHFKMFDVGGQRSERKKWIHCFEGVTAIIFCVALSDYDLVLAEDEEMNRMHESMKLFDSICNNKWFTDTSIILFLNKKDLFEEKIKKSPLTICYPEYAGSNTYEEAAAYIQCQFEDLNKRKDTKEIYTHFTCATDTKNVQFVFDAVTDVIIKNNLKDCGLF
# TRb SRC2 PPI – inhibitors of human thyroid hormone receptor beta-SRC2 interaction; hit rate 0.065% among 280,000; P10828; TRbeta-SRC2 peptide binding, fluorescence polarization; receptor liganded with 1 µM T3; Potency, µM (series often up to 106 µM), for inactives: at the top dose activity change, negative = inhibition, usual class: inhibitors; active means well fitted inhibition curve with a large enough effect; inconclusive means small, poorly fitted or top-dose-only effect, or effect the other way;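 further: potency means the concentration at half of the fitted maximal effect; plate controls were bound peptide for no effect and peptide without receptor for full effect; nearly all actives have a fitted effect of over 50% in size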
#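 Decrease in fluorescence polarization of 20 nM Texas Red SRC2 coactivator peptide flagged inhibition of its binding to 0.6 uM TRb LBD; 1 uM T3 included, incubation 5 hr, ex 555/em 632 nm.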
# TR SRC2 fluor cs – Texas Red fluorescence interference in TRb-SRC2 counter-screen; Potency, µM (doses to about 106 µM), for the others: top-dose fluorescence change, negative = quenching; TRb/SRC2 Texas Red total fluorescence interference; hit rate 0.29% among 280,000; AID 1479; active means well fitted curve in either direction with a large enough effect; inconclusive means small, poorly fitted or top-dose-only effect; further: potency means the concentration at half of the fitted maximal effect; on the % scale 0 is the no-effect control and ±100 the full control effect
#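 Human TRβ ligand-binding domain (0.6 uM) and Texas Red SRC2 peptide (20 nM) in Tris buffer with 1 uM T3 and 5% DMSO were incubated with pinned compound for 5 hr at ambient temperature. Total fluorescence was computed as S + 2P (555/632 nm).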
# The depositor's hits bear a star; i = inactive; ? = inconclusive; nt = not tested or not shown; [ ] = dose if it differs, or a comment. The list is not random: actives were taken first. Their share in the collection is about 0.5%.
SMILES,Menin MLL FP TR,CXXC DNA block,Menin-MLL FL inh,RGS12 GoLoco inh,TRb SRC2 PPI,TR SRC2 fluor cs
CCOC(=O)c1ccc(NC(=O)CS(=O)(=O)Cc2nc(-c3ccc(C)cc3)oc2C)cc1,nt,nt,nt,nt,-9%,-18%
COC(=O)c1cc2sccc2n1Cc1ccc(F)cc1Cl,nt,nt,nt,nt,-4%,-17%
Cc1c2cnn(CC(=O)Nc3c(F)c(F)cc(F)c3F)c(=O)c2c(C)n1Cc1ccccc1F,13µM*,4%,?,84%,7%,-12%
Cc1ccc(N=Nc2c(O)ccc3ccccc23)c(C)c1,nt,nt,nt,nt,40µM*,45µM*[fluorescent]
CCCCCCCCCCCCCCCCn1cc[n+](Cc2ccccc2)c1C,22µM*,nt,-20,nt,-1%,3%
COc1cccc(CNc2ccc3c(c2)ncn3C)c1OC,-4%,-6%,6,nt,-5%,0.0089µM*[quencher]
O=C(c1ccc(Nc2nc3ccccc3n3nnnc23)cc1)N1CCN(c2ccc(F)cc2)CC1,nt,nt,nt,nt,3%,-1%
CCOc1ccc(CNC(=O)C2Cc3ccccc3N2C(=O)CC)cc1 (stereo not drawn),nt,nt,nt,nt,0%,-1%
COc1cc2c(cc1OC)CN(C(=O)Nc1ccccc1Cl)CC2,4%,0%,1,nt,nt,nt
O=C(CCS(=O)(=O)c1nc(-c2ccc3c(c2)OCO3)cc(C(F)(F)F)n1)Nc1ccc(F)c(Cl)c1,nt,nt,nt,nt,-9%,-2%
COc1cc(O)c(C(=O)/C=C/c2ccccc2)c(O)c1,-3%[11.7 µM],nt,1[11.7 µM],nt,4%[11.2 µM],-2%[11.2 µM]
CCS(=O)(=O)N1CC(=O)N(c2ccc(Cl)cc2)C(C)(C(=O)NC2CCCCC2)C1 (stereo not drawn),nt,nt,nt,nt,0%,3%
Cc1cccc(-c2cc(NC(=O)COc3ccccc3F)n(-c3ccccc3)n2)c1,nt,nt,nt,nt,-3%,1%
CSc1nc(=S)cc(C)[nH]1,nt,4%,-2,5.6µM*,4%,1%
COc1ccc(-n2nnnc2C2CCN(S(=O)(=O)c3cccc(C(F)(F)F)c3)CC2)cc1,nt,nt,nt,nt,5%,-2%
COCCCNC(=O)/C(C#N)=C/c1c(N2CCN(c3ccc(OC)cc3)CC2)nc2c(C)cccn2c1=O,28µM*,2%,-29,nt,nt,nt
CN(C)Cc1cc(O)c(CN(C)C)cc1O,nt,6%,?,4µM*,-26%,?
CCN(CC)c1cccc(OC2=NS(=O)(=O)c3ccccc32)c1,10%,1%,-1,nt,40µM*,45µM*[fluorescent]
COc1ccc(S(=O)(=O)NCCSc2nnnn2-c2ccccc2)cc1OC,nt,nt,nt,nt,-8%,8.9µM*[quencher]
COC1=C(Nc2ccc(O)cc2)C(=O)c2ccccc2C1=O,-18%,-4%,2,-22%,35µM*,?
Cc1ccc(NC(=O)C(=O)Nc2ccc(C)cn2)nc1,11%,1%,-9,3%,2%,-3%
Cc1ccc(NC(=O)CN2C(=O)N/C(=C/c3ccco3)C2=O)cc1,nt,-3%,48,17%,11%,50µM*[quencher]
COc1ccc(OC)c(N=c2oc3cc(O)ccc3cc2C(N)=O)c1,-8%,24%,8,18µM*,12%,-23%
O=C(O)c1cc2ccccc2cc1O,nt,nt,nt,nt,1%[201 µM],-6%[201 µM]
CC(=O)/C(=N\Nc1ccc(Cl)cc1)Sc1nnc(-c2ccccc2)n1-c1ccccc1,-12%,10%,3,10%,-8%,2%
CCc1ccc(NC(=O)C(=O)NCCc2sc3nc(-c4ccc(OC)cc4)nn3c2C)cc1,nt,nt,nt,nt,-9%,1%
COC(=O)c1ccc(NC(=O)C(c2ccccc2)N2Cc3ccccc3C2=O)cc1 (stereo not drawn),nt,nt,nt,nt,-8%,?
COc1cc(/C=C2\CC(C(C)(C)C)C/C(=C\c3cc(OC)c(OC)c(OC)c3)C2=O)cc(OC)c1OC (stereo not drawn),7.9µM*,?,-16,nt,nt,nt
Cc1cccn2c(=O)c(C(=O)NCCCN3CCCCC3C)c(O)nc12 (stereo not drawn),-1%,2%,5,nt,-1%,18µM*[quencher]
CC(C)/C(=N/[N+](C)(C)C)c1ccccc1,nt,nt,nt,2.8µM*,nt,nt
